Compound activity from PubChem.
This is a sample that favours compounds with a hit; in the whole collection about 4.6% have one here.
Vaccinia Venus = vaccinia inhibition (Venus reporter). 0.46% of 330,000 active. Potency, µM (highest dose often 36.5 µM), inactives show at the highest dose activity change, negative = inhibition, actives largely listed as inhibitors. Vaccinia virus Venus reporter expression, fluorescence; calls by dose curve; tested in A549 cells; further: nearly all actives have a fitted effect of over 30% in size
Vaccinia mCherry = inhibitors of vaccinia virus infection (mCherry reporter signal); Vaccinia virus mCherry reporter infection, fluorescence; Potency, µM (doses to about 36.5 µM), without a hit: at the top dose activity change, negative = inhibition, hits mostly inhibitors; 0.63% of 310,000 active; AID 720579; calls by dose curve; tested in A549 cells; further: nearly all actives have a fitted effect of over 35% in size
LASV entry inh = Lassa virus entry inhibition | AID 540256 | 1.2% of 300,000 active | Potency, µM (titrated, usually from 37.9 µM), without a hit: top-dose activity change, negative = inhibition, hits mostly inhibitors | Lassa virus pseudotype entry inhibition, cell reporter; calls by dose curve; tested in HEK293 cells; further: nearly all actives have a fitted effect of over 50% in size
Marburg entry inh = inhibitors of Marburg virus binding or cell entry. Marburg virus pseudotyped entry inhibition, cell reporter. Potency, µM (series often up to 37.8 µM), for the others: at the highest dose activity change, negative = inhibition, usual class: inhibitors. 1.8% of 300,000 active. AID 540276; calls by dose curve; tested in HEK293 cells
HCV inh = HCV inhibition; Potency, µM (titrated, usually from 41.8 µM), for the others: at the top dose activity change, negative = inhibition, usual class: inhibitors; 3.4% of 340,000 active; Huh7.5.1 HCVcc-Cre infection, luciferase reporter, 44 h; active means well fitted inhibition curve with a large enough effect; inconclusive means small, poorly fitted or top-dose-only effect, or another doubt; inactive means no such curve, though single readings can be large or run the other way
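Cells seeded at 1,000/well and cultured 4 h, then compounds added followed by HCVcc-Cre virus (~0.5 moi). After 44 h further culture, luciferase substrate was added, plates held 15 min at room temperature, and luminescence read for 15 sec.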
Active calls of the source: *; [ ] = remark or other dose. On the % scale 0 is the no-effect control and ±100 the full control effect; potency means the concentration at half of the fitted maximal effect.

`CC(C)(C)c1ccc(C(=O)Nc2cccc3c(=O)[nH][nH]c(=O)c23)cc1` gave Vaccinia Venus -14%, Vaccinia mCherry -22%, LASV entry inh 7.1µM*, Marburg entry inh inconclusive and HCV inh inconclusive.
`CCc1ccccc1NC(=S)N(CCN(C)C)C(C)c1ccccn1` (stereo unspecified) gave LASV entry inh 13%, Marburg entry inh -18% and HCV inh 22µM*.
For C[C@@H]1C=CCCO[C@]12C(=O)Nc1ccc(O)cc12 the results were Marburg entry inh 10%[14.2 µM].
COC(=O)c1ccc(OCC(O)CN2CCc3cc(OC)c(OC)cc3C2c2ccccc2)cc1 (stereo unspecified) was read as Vaccinia Venus -13%, Vaccinia mCherry inconclusive, LASV entry inh inconclusive, Marburg entry inh inconclusive and HCV inh 7.9µM*.
Screening CN(c1ccccc1)S(=O)(=O)c1cccc(NC(=O)c2ccc(Cl)c([N+](=O)[O-])c2)c1 returned Vaccinia Venus -20%, Vaccinia mCherry inactive, LASV entry inh inconclusive, Marburg entry inh inconclusive and HCV inh 11µM*.
Screening Cc1ccc(NC(=O)c2cnn(-c3ccccc3)c2C)cc1C returned Vaccinia Venus -19%, Vaccinia mCherry -10%, LASV entry inh 3.2µM*, Marburg entry inh inconclusive and HCV inh inconclusive.
Screening Cc1cccc(OCC(=O)NCCc2nc3ccccc3[nH]2)c1C returned Vaccinia Venus -10%, Vaccinia mCherry -11%, LASV entry inh 1%[46.1 µM] and Marburg entry inh -1%[46.1 µM].
Screening Cc1cc(/C=N/n2cnnc2)c(C)n1-c1ccc(OCc2ccc(F)cc2)cc1 returned Vaccinia Venus -25%, Vaccinia mCherry -29%, LASV entry inh inconclusive, Marburg entry inh inconclusive and HCV inh 11µM*.
`C=CCN(c1ccccc1)S(=O)(=O)c1cccc(C(=O)NCC(c2ccc(OC)cc2)N2CCCCC2)c1` (stereo unspecified) gave Vaccinia Venus inconclusive, Vaccinia mCherry inconclusive, LASV entry inh inconclusive, Marburg entry inh inconclusive and HCV inh 6.3µM*.
Screening COc1ccc(/C=C/C(=O)N2CCc3c(cnc(C)c3CNS(=O)(=O)c3cccs3)C2)cc1 returned Vaccinia Venus -15% and Vaccinia mCherry -26%.
CC1CC(C)CN(c2ncc3c(n2)CC(c2ccccc2Cl)CC3=O)C1 (stereo unspecified) was read as Vaccinia Venus 8%, LASV entry inh 10µM*, Marburg entry inh inconclusive and HCV inh -2%.
For CN(c1ccc(OCC(=O)N2CCN(C/C=C/c3ccccc3)CC2)cc1)S(=O)(=O)c1cccs1 the results were HCV inh 11µM*.
`COc1cc(CNCc2ccccn2)ccc1OCc1ccc(Cl)cc1` gave Vaccinia Venus -21%, Vaccinia mCherry -30%, LASV entry inh -7%, Marburg entry inh inconclusive and HCV inh -4%.
N#Cc1c(Nc2ccccc2)[n+]([O-])c2ccc(Cl)cc2[n+]1[O-] was read as Vaccinia Venus inconclusive, Vaccinia mCherry -15%, LASV entry inh 3.2µM*, Marburg entry inh inconclusive and HCV inh 2.8µM*.
For CCc1ccc(NC(=O)Cn2ncc3c(C)n(Cc4cccc(Cl)c4)c(C)c3c2=O)cc1 the results were Vaccinia Venus -29%, Vaccinia mCherry -23%, LASV entry inh inconclusive and Marburg entry inh inconclusive.
For CC1C(=O)N2CCCc3cc(NC(=O)C(=O)NCCCc4ccccc4)cc1c32 (stereo unspecified) the results were Vaccinia Venus -25%, Vaccinia mCherry -8%, LASV entry inh 12%, Marburg entry inh inconclusive and HCV inh inconclusive.
Cc1ccc(NC(=O)CN2C(=O)COc3ccc(S(=O)(=O)NC4CCCC4)cc32)c(Cl)c1 was read as Vaccinia Venus -10%, Vaccinia mCherry -4% and LASV entry inh -6%[46.1 µM].
For CCn1c(CNC(=O)c2ccc(OC)cc2)nnc1SCC(=O)Nc1cc(C)ccc1C the results were Vaccinia Venus -7%, Vaccinia mCherry 0%, LASV entry inh -6%[46.1 µM] and Marburg entry inh inconclusive.
